Results filed as inconclusive are left out. Values without a mark were called inactive. Active and inactive are the calls of the source. Calls follow the shape of the dose curve; as a rule, active = well fitted curve in the direction sought with a large enough effect in the repeat runs; inconclusive = weak or mixed curves; inactive = no such curve, though single readings can be large; an effect the other way counts as inactive or inconclusive.

A short description of assay [1]: qHTS RealTime-Glo MT Cell Viability Assay in HEK293 cells - 16 hour (AID 1224872). Also: top concentration of the series differs between compounds; nearly all actives have a fitted effect of over 50% in size. Put shortly:
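Quantitative high-throughput screen of the Tox21 10K library in HEK293: cells and RealTime-Glo reagents plated together, compound added at 5 h, luminescence monitored through 40 h at 37 C.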
For orientation: qHTS replaces the single test concentration by a dilution series.

Assay [2] can be described thus: qHTS RealTime-Glo MT Cell Viability Assay in HepG2 cells - 8 hour (AID 1224873). Also: nearly all actives have a fitted effect of over 55% in size. The procedure, abridged: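 HepG2 cells mixed with RealTime-Glo MT reagents (NanoLuc plus cell-permeant prosubstrate) were seeded at 600 cells/well, incubated 5 h at 37 C/5% CO2, then pinned with compounds in DMSO; nonlytic luminescence tracked viability during 40 h treatment.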
Assay [3] is described as follows: qHTS RealTime-Glo MT Cell Viability Assay in HEK293 cells - 40 hour (AID 1224874). Also: nearly all actives have a fitted effect of over 50% in size. The note with it: RealTime-Glo luminescence; max response: hits give low values. The procedure, abridged:
(§1)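 600 HEK293 cells per well, dispensed already mixed with RealTime-Glo MT reagents. Compound dosing came 5 h later. The same wells were read for luminescence at 0, 8, 16, 24, 32 and 40 h of exposure at 37 C.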

Assay [4] in a line: A CellTox Green Cytotoxicity Assay to monitor cytotoxicity in HEK293 cells - 24 hour (AID 1224875). Also: nearly all actives have a fitted effect of over 45% in size. Also: potency is read from the fitted curve at half-maximal effect. Put shortly: (§2)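 Dead-cell fluorescence measured kinetically: asymmetric cyanine dye, HEK293, 600 cells/well, 5 h settle, 23 nL cpd/DMSO, 37 C, reads 0–40 h every 8 h.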
The nature of assay [5]: qHTS RealTime-Glo MT Cell Viability Assay in HepG2 cells - 32 hour (AID 1224877). Also: nearly all actives have a fitted effect of over 55% in size. Put shortly:
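Compound treatment began 5 h after plating HepG2 cells (600/well) with NanoLuc luciferase and prosubstrate. Plates stayed at 37 C for 40 h; luminescence was captured at six time points, 0 h through 40 h.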

Assay [6] in a line: qHTS RealTime-Glo MT Cell Viability Assay in HEK293 cells - 0 hour (AID 1224880). Also: top concentration of the series differs between compounds; nearly all actives have a fitted effect of over 45% in size. Put shortly:
as §1

A short description of assay [7]: A CellTox Green Cytotoxicity Assay to monitor cytotoxicity in HEK293 cells - 32 hour (AID 1224881). Also: nearly all actives have a fitted effect of over 40% in size. Also: potency is read from the fitted curve at half-maximal effect. Put shortly: as §2
Assay [8] can be described thus: A CellTox Green Cytotoxicity Assay to monitor cytotoxicity in HepG2 cells - 16 hour (AID 1224876). Also: nearly all actives have a fitted effect of over 45% in size. The procedure, abridged:
(§3)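 First, HepG2 cells (600/well) mixed with reagent were plated; second, after 5 h at 37 C they received compounds via pintool; third, fluorescence was measured at 0 h through 40 h at 8 h intervals.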

A short description of assay [9]: A CellTox Green Cytotoxicity Assay to monitor cytotoxicity in HepG2 cells - 24 hour (AID 1224878). Also: nearly all actives have a fitted effect of over 45% in size. Put shortly:
as §3

Assay [10] is described as follows: A CellTox Green Cytotoxicity Assay to monitor cytotoxicity in HepG2 cells - 40 hour (AID 1224879). Also: nearly all actives have a fitted effect of over 40% in size. The procedure, abridged:
as §3
% is scaled to controls: 0 for no effect and ±100 for the full control effect.

On to `CC(C)CC(N(C)C)C1(c2ccc(Cl)cc2)CCC1` (centres undefined), for which the Potency result in assay [1], in [2] and in assay [5] was “inactive” throughout. Besides, in assay [3], the max response is -6.91%. The Potency in [4] and in [7] was 23.9 µM (active) each time. For the same compound, in [6], the compound was classed as inactive.

`CN1C[C@@H](NS(=O)(=O)N(C)C)C[C@@H]2c3cccc4c3c(cn4C)C[C@H]21`: the Potency result in [1], in assay [2], in assay [4], in assay [8], in [5] and in assay [9] was “inactive” in each case. Moreover, the Potency entry in [10] and in [7] was “inactive” each time. Moreover, the call in assay [6] was inactive.

Consider `CNNC`, for which the Potency entry in [1], in assay [2], in assay [4], in assay [8], in assay [5] and in assay [9] was “inactive” each time. The Potency result in [10] and in assay [7] was “inactive” in each case. Also, the compound was called inactive in assay [6].

In the case of `CC(CC(C#N)(c1ccccc1)c1ccccc1)N(C)C` (centres undefined), the Potency entry in assay [1], in assay [2], in assay [4], in assay [8], in [5] and in assay [9] was “inactive” each time. In addition, the Potency entry in assay [7] was “inactive”. The result in assay [6] was inactive.

As for `CCOP(=S)(OCC)SCSc1ccc(Cl)cc1`, the Potency entry in assay [1], in assay [2], in assay [4], in [8], in assay [5] and in assay [9] was “inactive” each time. The Potency result in [10] and in [7] was “inactive” each time. Moreover, the call in [6] was inactive.

Take `N#CCBr`: the Potency result in assay [1], in assay [2], in [4], in [8], in assay [5] and in assay [9] was “inactive” throughout. Further, the Potency result in [10] and in [7] was “inactive” in each case. Moreover, in assay [6], the outcome was inactive.

Regarding `CNCC(=O)c1ccc(O)c(O)c1`, the Potency entry in assay [1], in assay [4], in [8], in assay [5], in assay [9] and in assay [10] was “inactive” each time. For the same compound, the Potency entry in [7] is “inactive”. In addition, the max response in assay [3] was 2.09%. Besides, the compound was classed as inactive in assay [6].

Turning to `CCC1(c2ccccc2)C(=O)N=C(O)NC1=O` (centres undefined), the Potency entry in assay [1], in [4], in [8], in [5], in [9] and in [10] was “inactive” throughout. In [7], the Potency entry is “inactive”. Besides, the max response in assay [3] was 9.07%. The compound was called inactive in assay [6].

As for `CCC#N`, the Potency result in assay [1], in [4], in [8], in assay [5], in [9] and in assay [10] was “inactive” each time. Moreover, in assay [7], the Potency entry is “inactive”. In addition, in assay [3], the max response is 0.0723%. In [6], the compound was called inactive.

As for `C[C@]12CC[C@H]3[C@@H](CC=C4C[C@@H](O)CC[C@@]43C)[C@@H]1CC[C@@H]2O`, the Potency entry in assay [1], in [4], in assay [8], in assay [5], in assay [9] and in [10] was “inactive” throughout. In addition, the Potency entry in assay [7] is “inactive”. In addition, the max response in assay [3] is 8.6%. Besides, the compound was classed as inactive in assay [6].

As to `CNC(=O)Oc1ccccc1C1OCCO1`, the Potency result in [1], in assay [2], in assay [4], in assay [8], in [5] and in assay [10] was “inactive” each time. The Potency result in assay [7] is “inactive”. Also, in assay [6], the outcome was inactive.

As to `ClCCCN1CCN(c2cccc(Cl)c2)CC1`, the Potency result in [1], in [4], in assay [8], in assay [5], in assay [9] and in assay [10] was “inactive” in each case. Moreover, the Potency result in [7] is “inactive”. In addition, in assay [3], the max response was -25.9%. In addition, the result in assay [6] was inactive.

In the case of `O=C(CCN1CC1)OCC(CO)(COC(=O)CCN1CC1)COC(=O)CCN1CC1`, the Potency result in [1], in assay [4], in [8], in assay [5], in assay [9] and in [10] was “inactive” each time. In assay [7], the Potency entry was “inactive”. The max response in [3] was 0.103%. Moreover, the compound was classed as inactive in assay [6].

As for `OCCBr`, the Potency result in assay [1], in [4], in assay [8], in assay [5], in assay [9] and in assay [10] was “inactive” in each case. Further, in [7], the Potency entry was “inactive”. The max response in assay [3] was 13.1%. Besides, in [6], the call was inactive.

As for `CCCCOC(=O)c1ccccc1C(=O)O`, the Potency entry in [1], in [4], in [8], in [5], in assay [9] and in [10] was “inactive” each time. In addition, in assay [7], the Potency entry is “inactive”. In addition, in [3], the max response was 1.78%. Also, in [6], the call was inactive.

With `CCCCCCBr`, the Potency entry in assay [1], in assay [4], in [8], in assay [5], in [9] and in assay [10] was “inactive” throughout. Further, the Potency result in assay [7] is “inactive”. For the same compound, the max response in assay [3] was 13.7%. Further, the compound was called inactive in assay [6].

On to `O=[N+]([O-])c1cccc2cccnc12`, for which the Potency entry in assay [1], in assay [4], in assay [8], in [5], in [9] and in assay [10] was “inactive” throughout. In addition, in assay [7], the Potency result was “inactive”. Besides, the max response in [3] is -7.09%. Moreover, the result in assay [6] was inactive.

As for `CCN(CC)C(=O)[C@@H]1C=C2c3cccc4[nH]cc(c34)C[C@H]2N(C)C1`, the Potency entry in assay [1], in assay [2], in assay [4], in assay [8], in assay [5] and in [10] was “inactive” in each case. Further, in [7], the Potency entry is “inactive”. Besides, the compound was classed as inactive in assay [6].

Turning to `O=NN1CCCCC1`, the Potency result in assay [1], in assay [2], in assay [4], in assay [8], in assay [5] and in assay [10] was “inactive” each time. For the same compound, in assay [7], the Potency entry is “inactive”. The outcome in assay [6] was inactive.

Turning to `C[C@]1(O)CC[C@H]2[C@@H]3CCC4=CC(=O)CC[C@]4(C)[C@@]3(F)[C@@H](O)C[C@@]21C`, the Potency result in [1], in [2], in assay [8], in assay [5], in assay [9] and in [10] was “inactive” throughout. Also, in [7], the Potency result was “inactive”.

Consider `CCN(CC)CCOC(=O)C(C)(c1ccccc1)c1ccccc1`, for which the Potency entry in assay [1], in [2], in assay [4], in [8], in [5] and in assay [10] was “inactive” each time. For the same compound, the Potency entry in assay [7] was “inactive”. Further, the outcome in assay [6] was inactive.

Consider `CCOC(=O)NC(=S)Nc1ccccc1NC(=S)NC(=O)OCC`, for which the Potency entry in assay [1], in [2], in [4], in assay [8], in [5] and in assay [7] was “inactive” throughout. Moreover, in assay [6], the compound was called inactive.

Regarding `CC(C)(C)C(=O)C(Oc1ccc(Cl)cc1)n1cncn1` (centres undefined), the Potency result in assay [1], in assay [2], in [4], in assay [8], in assay [5] and in assay [10] was “inactive” each time. Besides, the Potency result in [7] was “inactive”. Moreover, the compound was classed as inactive in assay [6].

In the case of `CCOC(=O)CP(=O)(OCC)OCC`, the Potency result in assay [1], in assay [4], in assay [8], in [5], in assay [9] and in [10] was “inactive” each time. For the same compound, in assay [7], the Potency result is “inactive”. For the same compound, in [3], the max response is 0.417%. The compound was classed as inactive in [6].

Values taken from PubChem BioAssay (Tox21).
